Results reported in PubChem BioAssay (EPA / NIEHS).
Inconclusive results are not listed. Activity calls are given as the source filed them. The calls were made as follows: active = hit-call score of the fitted dose curve at least 0.9, where 1 is the maximum; inconclusive = response in the unintended direction; inactive = score below 0.9.

Experiments:
[1] = biological target: human Adenosine A1 Receptor (AdoRA1), ADORA1 (gene 134) (UniProt P30542); assay: NVS_GPCR_hAdoRA1: NovaScreen (NVS) G Protein-Coupled Receptor Assay for human Adenosine A1 Receptor (AdoRA1) (AID 2283254)
Sequence of human Adenosine A1 Receptor (AdoRA1), ADORA1 (gene 134) (P30542 whole entry, looked up): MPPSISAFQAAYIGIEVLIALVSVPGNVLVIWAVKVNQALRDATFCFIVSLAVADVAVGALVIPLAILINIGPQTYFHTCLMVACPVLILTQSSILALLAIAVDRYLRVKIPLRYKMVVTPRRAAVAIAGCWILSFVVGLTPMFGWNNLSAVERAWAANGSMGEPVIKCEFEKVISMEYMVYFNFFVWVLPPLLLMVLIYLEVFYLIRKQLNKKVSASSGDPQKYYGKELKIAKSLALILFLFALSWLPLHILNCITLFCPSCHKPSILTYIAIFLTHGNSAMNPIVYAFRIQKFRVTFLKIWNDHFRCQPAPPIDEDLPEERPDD
Summary of the method: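 Each chemical is first tested twice at 25 uM, actives later in dilution series, against a radioligand bound to human cortex membranes; after 1 h, filter-retained counts are compared with DMSO controls, lower signal indicating displacement.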

[2] = biological target: human Adenosine A2a Receptor (AdoRA2a), ADORA2A (gene 135) (UniProt P29274); assay: NVS_GPCR_hAdoRA2a: NovaScreen (NVS) G Protein-Coupled Receptor Assay for human Adenosine A2a Receptor (AdoRA2a) (AID 2283256)
Sequence of human Adenosine A2a Receptor (AdoRA2a), ADORA2A (gene 135) (P29274 whole entry, looked up): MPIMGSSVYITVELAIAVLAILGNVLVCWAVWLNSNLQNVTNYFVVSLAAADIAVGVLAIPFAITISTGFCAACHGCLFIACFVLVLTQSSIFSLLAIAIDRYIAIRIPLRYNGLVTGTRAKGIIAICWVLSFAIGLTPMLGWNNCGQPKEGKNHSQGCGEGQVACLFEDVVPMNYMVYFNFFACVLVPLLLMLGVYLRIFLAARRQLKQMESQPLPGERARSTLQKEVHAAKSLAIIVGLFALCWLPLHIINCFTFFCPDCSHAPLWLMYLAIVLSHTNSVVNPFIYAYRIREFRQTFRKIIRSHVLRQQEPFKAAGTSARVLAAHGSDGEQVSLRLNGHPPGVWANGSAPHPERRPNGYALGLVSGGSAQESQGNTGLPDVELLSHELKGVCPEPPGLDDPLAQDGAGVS
Summary of the method: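 Cell-free radioligand binding on membranes from HEK293 expressing the receptor; competitive displacement read 1.5 h after dosing by filter-based scintillation counting. Primary screen in duplicate at 25 uM; actives followed in concentration series, with DMSO as baseline.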

[3] = biological target: human Vascular Endothelial Growth Factor Receptor 2 (VEGFR2), KDR (gene 3791) (UniProt P35968); assay: NVS_ENZ_hVEGFR2: NovaScreen (NVS) Enzymatic Assay for human Vascular Endothelial Growth Factor Receptor 2 (VEGFR2) (AID 2283230)
Sequence of human Vascular Endothelial Growth Factor Receptor 2 (VEGFR2), KDR (gene 3791) (P35968 whole entry, looked up): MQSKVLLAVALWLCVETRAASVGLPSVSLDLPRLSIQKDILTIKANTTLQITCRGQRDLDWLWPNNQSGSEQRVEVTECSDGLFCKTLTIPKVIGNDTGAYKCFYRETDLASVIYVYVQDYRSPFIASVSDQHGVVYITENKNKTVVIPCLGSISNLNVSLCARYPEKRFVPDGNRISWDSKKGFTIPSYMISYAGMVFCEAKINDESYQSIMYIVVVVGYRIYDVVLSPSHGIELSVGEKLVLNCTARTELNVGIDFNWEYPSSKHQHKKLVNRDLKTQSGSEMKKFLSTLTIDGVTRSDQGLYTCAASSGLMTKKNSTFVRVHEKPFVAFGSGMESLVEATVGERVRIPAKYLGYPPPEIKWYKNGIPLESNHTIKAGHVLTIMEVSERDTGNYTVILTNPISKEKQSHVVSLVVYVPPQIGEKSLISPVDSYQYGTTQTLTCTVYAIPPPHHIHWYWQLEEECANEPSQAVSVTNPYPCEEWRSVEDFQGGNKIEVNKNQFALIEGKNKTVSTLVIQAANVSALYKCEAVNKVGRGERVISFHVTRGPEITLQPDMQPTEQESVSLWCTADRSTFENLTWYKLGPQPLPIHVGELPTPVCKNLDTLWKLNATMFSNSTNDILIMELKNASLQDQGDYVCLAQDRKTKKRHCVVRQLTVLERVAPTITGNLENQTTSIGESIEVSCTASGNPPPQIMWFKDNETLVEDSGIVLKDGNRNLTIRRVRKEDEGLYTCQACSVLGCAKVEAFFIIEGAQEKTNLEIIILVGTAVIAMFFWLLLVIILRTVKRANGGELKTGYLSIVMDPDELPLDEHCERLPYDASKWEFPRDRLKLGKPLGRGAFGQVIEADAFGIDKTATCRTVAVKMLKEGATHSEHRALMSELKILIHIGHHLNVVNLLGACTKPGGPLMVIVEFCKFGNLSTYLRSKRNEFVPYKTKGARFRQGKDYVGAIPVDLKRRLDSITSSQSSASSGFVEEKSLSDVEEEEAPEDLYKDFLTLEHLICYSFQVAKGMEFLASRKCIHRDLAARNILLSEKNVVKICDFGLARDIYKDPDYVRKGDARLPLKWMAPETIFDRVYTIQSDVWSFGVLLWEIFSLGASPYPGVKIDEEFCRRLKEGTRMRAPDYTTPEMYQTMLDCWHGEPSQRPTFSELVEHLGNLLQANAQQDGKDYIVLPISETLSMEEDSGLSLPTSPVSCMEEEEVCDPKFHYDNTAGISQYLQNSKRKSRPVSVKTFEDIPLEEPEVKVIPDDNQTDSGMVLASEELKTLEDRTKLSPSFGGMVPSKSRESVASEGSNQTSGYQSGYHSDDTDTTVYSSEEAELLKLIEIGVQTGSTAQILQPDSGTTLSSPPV
Summary of the method: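 Cell-free recombinant VEGFR2 kinase, fluorescent substrate with electrophoretic mobility-shift separation; read 1 h after dosing. Screened at 25 uM in duplicate, hits to concentration-response up to 50 uM; loss-of-signal versus DMSO.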

[4] = biological target: guinea pig Opioid, Kappa 1 Receptor (OpiateK), OPRK1 (gene 100135587) (UniProt P41144); assay: NVS_GPCR_gOpiateK: NovaScreen (NVS) G Protein-Coupled Receptor Assay for guinea pig Opioid, Kappa 1 Receptor (OpiateK) (AID 2283252);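 also: radioligand displacement from kappa opioid receptor in guinea pig cerebellar membranes; active means reduced radioligand binding relative to DMSO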
Sequence of guinea pig Opioid, Kappa 1 Receptor (OpiateK), OPRK1 (gene 100135587) (P41144 whole entry, looked up): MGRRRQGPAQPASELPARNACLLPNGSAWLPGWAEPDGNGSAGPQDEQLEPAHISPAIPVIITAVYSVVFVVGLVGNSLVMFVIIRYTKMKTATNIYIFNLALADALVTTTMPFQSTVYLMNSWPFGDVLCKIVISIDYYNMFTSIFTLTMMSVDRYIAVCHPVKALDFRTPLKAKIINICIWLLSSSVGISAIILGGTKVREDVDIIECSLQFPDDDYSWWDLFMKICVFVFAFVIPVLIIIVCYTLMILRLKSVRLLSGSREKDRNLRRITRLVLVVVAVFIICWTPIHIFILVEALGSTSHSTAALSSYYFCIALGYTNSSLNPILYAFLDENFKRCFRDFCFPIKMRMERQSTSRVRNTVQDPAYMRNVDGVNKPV
Summary of the method: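 Signal is scintillation counts of filter-trapped radioligand bound to guinea pig cerebellar membrane receptor, measured 2 hours post-dosing. Activity is loss of binding versus DMSO, first at 25 uM in duplicate, then as concentration series for actives.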

[5] = biological target: sheep Cyclooxygenase-1 (Cox1), PTGS1 (gene 443551) (UniProt P05979); assay: NVS_ENZ_oCOX1: NovaScreen (NVS) Enzymatic Assay for sheep Cyclooxygenase-1 (Cox1) (AID 2283239);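 also: actives reduce cyclooxygenase activity so potencies are for inhibitors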
Sequence of sheep Cyclooxygenase-1 (Cox1), PTGS1 (gene 443551) (P05979 whole entry, looked up): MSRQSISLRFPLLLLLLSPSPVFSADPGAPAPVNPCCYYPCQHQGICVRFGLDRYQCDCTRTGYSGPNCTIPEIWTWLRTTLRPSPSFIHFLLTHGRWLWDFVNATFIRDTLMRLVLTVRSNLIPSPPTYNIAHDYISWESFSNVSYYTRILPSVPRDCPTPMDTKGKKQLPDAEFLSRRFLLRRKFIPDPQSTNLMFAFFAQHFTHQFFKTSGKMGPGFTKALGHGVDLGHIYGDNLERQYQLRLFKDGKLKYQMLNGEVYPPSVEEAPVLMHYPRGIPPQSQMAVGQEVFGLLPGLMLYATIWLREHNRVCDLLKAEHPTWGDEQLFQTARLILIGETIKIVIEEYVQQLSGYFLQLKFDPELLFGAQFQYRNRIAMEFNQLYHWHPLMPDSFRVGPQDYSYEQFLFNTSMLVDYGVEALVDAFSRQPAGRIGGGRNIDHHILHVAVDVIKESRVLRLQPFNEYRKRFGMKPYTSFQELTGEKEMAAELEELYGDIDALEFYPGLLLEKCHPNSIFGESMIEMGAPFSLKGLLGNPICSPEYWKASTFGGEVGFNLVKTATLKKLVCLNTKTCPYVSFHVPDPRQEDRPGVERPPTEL
Summary of the method: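 Absorbance read-out of cyclooxygenase activity in a cell-free preparation from sheep seminal vesicles, taken 0.66 hour after dosing. Initial testing was in duplicate at 25 uM, and confirmatory testing was run in concentration series.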

[6] = biological target: rat Acetylcholinesterase (AChE), Ache (gene 83817) (UniProt P37136); assay: NVS_ENZ_rAChE: NovaScreen (NVS) Enzymatic Assay for rat Acetylcholinesterase (AChE) (AID 2283233)
Sequence of rat Acetylcholinesterase (AChE), Ache (gene 83817) (P37136 whole entry, looked up): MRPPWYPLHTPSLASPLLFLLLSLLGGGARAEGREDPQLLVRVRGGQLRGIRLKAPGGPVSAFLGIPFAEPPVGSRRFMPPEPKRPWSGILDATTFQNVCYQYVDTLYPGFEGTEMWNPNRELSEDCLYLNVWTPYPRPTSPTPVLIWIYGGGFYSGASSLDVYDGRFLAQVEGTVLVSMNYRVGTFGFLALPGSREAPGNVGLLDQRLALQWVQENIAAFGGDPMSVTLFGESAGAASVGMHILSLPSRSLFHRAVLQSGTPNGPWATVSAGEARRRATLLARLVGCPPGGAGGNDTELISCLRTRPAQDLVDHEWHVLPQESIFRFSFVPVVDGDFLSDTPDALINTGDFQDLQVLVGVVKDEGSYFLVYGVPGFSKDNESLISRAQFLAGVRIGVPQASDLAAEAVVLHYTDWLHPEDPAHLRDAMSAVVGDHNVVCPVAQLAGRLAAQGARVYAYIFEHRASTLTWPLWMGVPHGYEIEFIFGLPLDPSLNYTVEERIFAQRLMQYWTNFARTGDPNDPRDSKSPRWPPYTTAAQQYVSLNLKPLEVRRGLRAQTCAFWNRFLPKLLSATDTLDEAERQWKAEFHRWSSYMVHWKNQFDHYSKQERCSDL
Summary of the method: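 Rat brain membrane acetylcholinesterase activity measured colorimetrically 0.33 h after compound addition, loss of signal relative to DMSO. Primary screen in duplicate at 25 uM; actives re-run as concentration-response with 50 uM top concentration.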

[7] = system: rat Monoamine Oxidase, MAO-A, Central (MAOAC), gene 29253; assay: NVS_ENZ_rMAOAC: NovaScreen (NVS) Enzymatic Assay for rat Monoamine Oxidase, MAO-A, Central (MAOAC) (AID 2283243);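 also: potency refers to inhibition seen as signal drop below DMSO baseline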
Summary of the method: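 Rat brain tissue extract served as the cell-free enzyme source; activity was measured by radiometric scintillation counting 1.5 hours after compound addition. Loss of signal relative to DMSO baseline indicated inhibition; primary screen at 25 uM in duplicate.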

[8] = biological target: guinea pig Leukotriene D4 Receptor (LTD4), CYSLTR1 (gene 100135514) (UniProt Q2NNR5); assay: NVS_GPCR_gLTD4: NovaScreen (NVS) G Protein-Coupled Receptor Assay for guinea pig Leukotriene D4 Receptor (LTD4) (AID 2283248)
Sequence of guinea pig Leukotriene D4 Receptor (LTD4), CYSLTR1 (gene 100135514) (Q2NNR5 whole entry, looked up): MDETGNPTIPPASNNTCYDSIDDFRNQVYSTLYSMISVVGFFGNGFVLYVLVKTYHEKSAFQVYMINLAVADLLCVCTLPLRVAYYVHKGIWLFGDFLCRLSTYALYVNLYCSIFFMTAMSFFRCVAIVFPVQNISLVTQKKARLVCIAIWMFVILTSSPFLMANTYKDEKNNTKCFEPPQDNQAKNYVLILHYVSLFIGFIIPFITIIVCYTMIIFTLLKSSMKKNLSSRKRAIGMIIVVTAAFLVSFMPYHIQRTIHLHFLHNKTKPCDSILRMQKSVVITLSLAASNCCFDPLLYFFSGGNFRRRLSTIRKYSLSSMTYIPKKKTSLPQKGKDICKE
Summary of the method: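 Radioligand displacement on guinea pig lung membranes, 1 h incubation, filtration and scintillation counting; DMSO as negative control. Duplicate 25 uM primary screen, then singleton concentration-response up to 50 uM.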

[9] = system: rat Monoamine Oxidase, MAO-A, Peripheral (MAOAP), gene 29253; assay: NVS_ENZ_rMAOAP: NovaScreen (NVS) Enzymatic Assay for rat Monoamine Oxidase, MAO-A, Peripheral (MAOAP) (AID 2283237)
Summary of the method: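 Rat liver mitochondrial membranes served as the MAO-A source, with enzyme activity measured by radiometric scintillation counting 1.17 hours after dosing. Loss of signal was fitted against DMSO; primary screen used 25 uM in duplicate, follow-up used concentration series.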

[10] = biological target: rat Monoamine Oxidase, MAO-B, Central (MAOBC), Maob (gene 25750) (UniProt P19643); assay: NVS_ENZ_rMAOBC: NovaScreen (NVS) Enzymatic Assay for rat Monoamine Oxidase, MAO-B, Central (MAOBC) (AID 2283238)
Summary of the method: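 Compounds were first tested in duplicate at 25 uM against MAO-B from rat brain tissue; those passing the inhibition threshold were retested in concentration series up to 50 uM. Radiodetection by scintillation counting at 1.17 h, analysed against DMSO baseline.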

[11] = biological target: rat Monoamine Oxidase, MAO-B, Peripheral (MAOBP), Maob (gene 25750) (UniProt P19643); assay: NVS_ENZ_rMAOBP: NovaScreen (NVS) Enzymatic Assay for rat Monoamine Oxidase, MAO-B, Peripheral (MAOBP) (AID 2283242)
Procedure: NVS_ENZ_rMAOBP is a biochemical, single-readout assay that uses extracted gene-proteins from Rat brain in a tissue-based cell-free assay. Measurements were taken 1.17 hours after chemical dosing in a 96-well plate.NVS_ENZ_rMAOBP is one of one assay component(s) measured or calculated from the NVS_ENZ_rMAOBP assay. It is designed to make measurements of enzyme activity, a form of enzyme reporter, as detected with scintillation counting signals by Lysate-based radiodetection technology.Data from the assay component NVS_ENZ_rMAOBP was analyzed into 1 assay endpoint. This assay endpoint, NVS_ENZ_rMAOBP, was analyzed in the positive analysis fitting direction relative to DMSO as the negative control and baseline of activity. Using a type of enzyme reporter, loss-of-signal activity can be used to understand changes in the enzymatic activity as they relate to the gene Maob. Furthermore, this assay endpoint can be referred to as a primary readout, because this assay has produced multiple assay endpoints where this one serves a enzymatic activity function. To generalize the intended target to other relatable targets, this assay endpoint is annotated to the oxidoreductase intended target family, where the subfamily is monoamine oxidase. […]

[12] = system: guinea pig Leukotriene B4 Receptor (LTB4), gene 100379538; assay: NVS_GPCR_gLTB4: NovaScreen (NVS) G Protein-Coupled Receptor Assay for guinea pig Leukotriene B4 Receptor (LTB4) (AID 2283247)
Summary of the method: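 Radioligand displacement on guinea pig spleen membranes, filter-based scintillation counting 2 h after dosing. Primary duplicate single point at 25 uM; hits over threshold (e.g. 30% inhibition) run in concentration-response up to 50 uM, DMSO baseline.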

[13] = biological target: human Serotonin, 5-Hydroxytryptamine Receptor 5A (5HT5A), HTR5A (gene 3361) (UniProt P47898); assay: NVS_GPCR_h5HT5A: NovaScreen (NVS) G Protein-Coupled Receptor Assay for human Serotonin, 5-Hydroxytryptamine Receptor 5A (5HT5A) (AID 2283251)
Summary of the method: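 Cell-free radioligand displacement binding on HEK293-derived membrane protein, 1 h incubation, filter-based scintillation counting. Primary screen in duplicate at 25 uM, actives followed in concentration series; loss of signal fitted versus DMSO.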

[14] = biological target: human Adrenergic, Beta 1 Receptor (Adrb1), ADRB1 (gene 153) (UniProt P08588); assay: NVS_GPCR_hAdrb1: NovaScreen (NVS) G Protein-Coupled Receptor Assay for human Adrenergic, Beta 1 Receptor (Adrb1) (AID 2283258)
Sequence of human Adrenergic, Beta 1 Receptor (Adrb1), ADRB1 (gene 153) (P08588 whole entry, looked up): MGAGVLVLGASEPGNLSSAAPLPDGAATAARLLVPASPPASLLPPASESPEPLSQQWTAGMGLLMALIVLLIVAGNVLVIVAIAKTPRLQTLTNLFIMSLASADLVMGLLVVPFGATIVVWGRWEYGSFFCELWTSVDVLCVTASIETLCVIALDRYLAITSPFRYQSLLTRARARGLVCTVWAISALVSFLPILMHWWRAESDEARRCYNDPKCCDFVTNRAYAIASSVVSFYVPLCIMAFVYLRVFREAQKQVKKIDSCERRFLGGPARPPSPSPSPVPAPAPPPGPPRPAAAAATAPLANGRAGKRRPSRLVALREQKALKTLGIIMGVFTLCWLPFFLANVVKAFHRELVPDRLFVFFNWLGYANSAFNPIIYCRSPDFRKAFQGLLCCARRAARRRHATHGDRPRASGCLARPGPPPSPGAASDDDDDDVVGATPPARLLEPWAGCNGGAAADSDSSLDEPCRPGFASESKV
Summary of the method: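 Cell-free radioligand displacement on receptor from human neuroepithelioma cells; 2 h after dosing, filter-based scintillation counting. Primary screen in duplicate at 25 uM, actives retested in concentration series; loss of signal vs DMSO baseline.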

[15] = biological target: human Adrenergic, Beta 3 Receptor (Adrb3), ADRB3 (gene 155) (UniProt P13945); assay: NVS_GPCR_hAdrb3: NovaScreen (NVS) G Protein-Coupled Receptor Assay for human Adrenergic, Beta 3 Receptor (Adrb3) (AID 2283262)
Sequence of human Adrenergic, Beta 3 Receptor (Adrb3), ADRB3 (gene 155) (P13945 whole entry, looked up): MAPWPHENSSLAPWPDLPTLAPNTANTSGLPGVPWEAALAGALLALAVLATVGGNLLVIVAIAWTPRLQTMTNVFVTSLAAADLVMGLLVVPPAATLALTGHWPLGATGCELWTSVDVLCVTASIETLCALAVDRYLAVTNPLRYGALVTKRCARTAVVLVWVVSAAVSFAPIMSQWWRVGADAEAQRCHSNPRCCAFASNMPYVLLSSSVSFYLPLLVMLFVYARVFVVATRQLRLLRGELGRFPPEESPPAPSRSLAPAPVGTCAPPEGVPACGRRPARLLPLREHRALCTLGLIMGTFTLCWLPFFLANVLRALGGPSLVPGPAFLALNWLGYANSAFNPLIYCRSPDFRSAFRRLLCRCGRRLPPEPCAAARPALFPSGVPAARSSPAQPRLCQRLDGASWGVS
Summary of the method: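 Membranes from SK-N-MC cells pretreated with isoproterenol and 8-bromo-cAMP were used in a radioligand competitive displacement binding assay. Binding was read by filter-based scintillation counting 1 hour after dosing. Primary screening was in duplicate at 25 uM, with concentration series in follow-up.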

[16] = biological target: Adenosine receptor A1 (Bos taurus) (UniProt P28190); assay: NVS_GPCR_bAdoR_NonSelective: NovaScreen (NVS) G Protein-Coupled Receptor Assay for bovine Adenosine Receptor (AdoR), Non-selective Binding (AID 2283244)
Summary of the method: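 Bovine striatal membranes, radioligand displacement binding, 1 h after dosing, filter-based scintillation counting. Screened in duplicate at 25 uM, then concentration-response up to 50 uM; loss of specific binding relative to DMSO.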

Question: What does the source list for `Cc1cc(C(C)(C)c2ccc(O)c(C)c2)ccc1O`?
Answer: AC50 [1]: 8.39 µM (active); outcome [2]: inactive

Question: `OCCN(CCO)CCO` was tested. Which outcome [3] did it give?
Answer: inactive

Question: With `Nc1c(Oc2ccccc2)cc(O)c2c1C(=O)c1ccccc1C2=O` as the compound, how does the outcome [4] read?
Answer: inactive

Question: Which results are given for `N#CCCC(Br)(C#N)CBr` (centres undefined)?
Answer: AC50 [5]: 4.04 µM (active); outcome [4]: inactive

Question: `CCOC(=O)C(SP(=S)(OC)OC)c1ccccc1` (centres undefined) was tested. Which AC50 [6] did it give?
Answer: 10.2 µM (active)

Question: For `O=C(O)COc1cc(Cl)c(Cl)cc1Cl`, which outcome [5] is on record?
Answer: inactive

Question: How did the AC50 [7] turn out when `Oc1ccc(Cc2ccc(O)cc2)cc1` was run?
Answer: 25 µM (active)

Question: How did the outcome [2] turn out when `Cc1cccc(OP(=O)(Oc2cccc(C)c2)Oc2cccc(C)c2)c1` was run?
Answer: inactive

Question: Which AC50 [5] does the source give for `COc1ccccc1N` here?
Answer: 0.146 µM (active)

Question: `CCCCOC(C)=O` was tested. Which outcome [8] did it give?
Answer: inactive

Question: What about the outcome [1] of the same compound?
Answer: inactive

Question: With `Oc1cccc(-c2ccccc2)c1` as the compound, how does the AC50 [7] read?
Answer: 10.9 µM (active)

Question: For `CN(C)CCN(C)C`, which outcome [5] is on record?
Answer: inactive

Question: Which outcome [3] does the source give for `Oc1cc(Cl)c(Cl)cc1Cl` here?
Answer: inactive

Question: And the AC50 [9]?
Answer: 19.6 µM (active)

Question: And the AC50 [10]?
Answer: 8.69 µM (active)

Question: And the AC50 [11]?
Answer: 17.7 µM (active)

Question: What about the AC50 [7] of the same compound?
Answer: 16.5 µM (active)

Question: Which AC50 [12] does the source give for `O=C(O)C1(c2ccc3c(c2)OC[C@H](Cc2ccc(-c4ccccc4)cc2)[C@H]3O)CCCC1` here?
Answer: 0.00229 µM (active)

Question: And the outcome [8]?
Answer: inactive

Question: And the outcome [13]?
Answer: inactive

Question: What about the AC50 [14] of the same compound?
Answer: 25 µM (active)

Question: And the outcome [15]?
Answer: inactive

Question: For `CC(C)(C)c1ccccc1O`, which outcome [5] is on record?
Answer: inactive

Question: And the outcome [16]?
Answer: inactive

Question: For `CCOC(=O)CC(=O)CCl`, which outcome [8] is on record?
Answer: inactive

Question: `CCOP(=O)(OCC)OC(=CCl)c1ccc(Cl)cc1Cl` was tested. Which AC50 [6] did it give?
Answer: 6.51 µM (active)

Question: And the AC50 [4]?
Answer: 18.3 µM (active)

Question: What about the outcome [1] of the same compound?
Answer: inactive

Question: With `Oc1c(Cl)cc(Cl)cc1Cl` as the compound, how does the outcome [7] read?
Answer: inactive

Question: What about the outcome [12] of the same compound?
Answer: inactive

Question: How did the AC50 [6] turn out when `CCOC(=O)CCN(SN(C)C(=O)Oc1cccc2c1OC(C)(C)C2)C(C)C` was run?
Answer: 1.33 µM (active)
